# What was measured:
# Assay in all cases: SPOT peptide array binding signal intensity (averaged, normalized) (arbitrary units (background-subtracted, floor 0; scale differs between SH3 domains)); higher = stronger binding of the SH3 domain to the peptide
# CaNbp2 = biological target: CaNbp2
# In short: (§1)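 GST-fused SH3 domains from four yeast species were expressed in E. coli BL21(DE3), purified on glutathione Sepharose and incubated at 10 μg/ml overnight at 4°C in TBS-based blocking buffer on cellulose membranes carrying synthetic 15-mer peptides, with cysteines replaced by serines. Bound protein was detected with anti-GST antibody, an HRP anti-mouse secondary and luminol, then imaged and quantified with Genespotter. Binding signal is the normalized, background-subtracted spot intensity averaged over replicates, in arbitrary units that differ between domains.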
# CaRvs167 = biological target: CaRvs167
# In short: as §1
# CaRvs167-3 = biological target: CaRvs167-3
# In short: as §1
# CaSho1 = biological target: CaSho1
# In short: as §1
# CaSla1-D1-D2 = biological target: CaSla1-D1-D2
# In short: as §1
# CaSla1-D3 = biological target: CaSla1-D3
# In short: as §1
# ScAbp1 = biological target: ScAbp1
# In short: as §1
# ScBbc1 = biological target: ScBbc1
# In short: as §1
# ScBem1-D1 = biological target: ScBem1-D1
# In short: as §1
# ScBzz1-D1 = biological target: ScBzz1-D1
# In short: as §1
# ScBzz1-D2 = biological target: ScBzz1-D2
# In short: as §1
# ScCyk3 = biological target: ScCyk3
# In short: as §1
# ScFus1 = biological target: ScFus1
# In short: as §1
# ScHof1 = biological target: ScHof1
# In short: as §1
# ScHse1 = biological target: ScHse1
# In short: as §1
# ScLsb1 = biological target: ScLsb1
# In short: as §1
# ScLsb2 = biological target: ScLsb2
# In short: as §1
# ScLsb3 = biological target: ScLsb3
# In short: as §1
# ScLsb4 = biological target: ScLsb4
# In short: as §1
# ScMyo3 = biological target: ScMyo3
# In short: as §1
# ScMyo5 = biological target: ScMyo5
# In short: as §1
# ScNbp2 = biological target: ScNbp2
# In short: as §1
# ScPex13 = biological target: ScPex13
# In short: as §1
# ScRvs167 = biological target: ScRvs167
# In short: as §1
# ScSho1 = biological target: ScSho1
# In short: as §1
# ScSla1-D1-D2 = biological target: ScSla1-D1-D2
# In short: as §1
# ScSla1-D3 = biological target: ScSla1-D3
# In short: as §1
# SpAbp1-D1 = biological target: SpAbp1-D1
# In short: as §1
# SpBbc1 = biological target: SpBbc1
# In short: as §1
# SpBzz1-D1 = biological target: SpBzz1-D1
# In short: as §1
# SpBzz1-D2 = biological target: SpBzz1-D2
# In short: as §1
# SpCyk3 = biological target: SpCyk3
# In short: as §1
# SpHof1 = biological target: SpHof1
# In short: as §1
# SpHof1-2 = biological target: SpHof1-2
# In short: as §1
# SpHof1-3 = biological target: SpHof1-3
# In short: as §1
# SpHse1 = biological target: SpHse1
# In short: as §1
# SpLsb1 = biological target: SpLsb1
# In short: as §1
# SpLsb4 = biological target: SpLsb4
# In short: as §1
# SpMyo1 = biological target: SpMyo1
# In short: as §1
# SpNbp2 = biological target: SpNbp2
# In short: as §1
# SpPex13 = biological target: SpPex13
# In short: as §1
# SpRvs167 = biological target: SpRvs167
# In short: as §1
# SpSla1-D1-D2 = biological target: SpSla1-D1-D2
# In short: as §1
# SpSla1-D3 = biological target: SpSla1-D3
# In short: as §1
# AgAbp1 = biological target: AgAbp1
# In short: as §1
# AgBbc1 = biological target: AgBbc1
# In short: as §1
# AgBem1-D1 = biological target: AgBem1-D1
# In short: as §1
# AgBzz1-D1 = biological target: AgBzz1-D1
# In short: as §1
# AgBzz1-D2 = biological target: AgBzz1-D2
# In short: as §1
# AgCyk3 = biological target: AgCyk3
# In short: as §1
# AgFus1 = biological target: AgFus1
# In short: as §1
# AgHof1 = biological target: AgHof1
# In short: as §1
# AgHse1 = biological target: AgHse1
# In short: as §1
# AgLsb1 = biological target: AgLsb1
# In short: as §1
# AgLsb4 = biological target: AgLsb4
# In short: as §1
# AgMyo5 = biological target: AgMyo5
# In short: as §1
# AgNbp2 = biological target: AgNbp2
# In short: as §1
# AgRvs167 = biological target: AgRvs167
# In short: as §1
# AgSho1 = biological target: AgSho1
# In short: as §1
# AgSla1-D1-D2 = biological target: AgSla1-D1-D2
# In short: as §1
# AgSla1-D3 = biological target: AgSla1-D3
# In short: as §1
# CaAbp1-D1 = biological target: CaAbp1-D1
# In short: as §1
# CaAbp1-D2 = biological target: CaAbp1-D2
# In short: as §1
# CaBbc1 = biological target: CaBbc1
# In short: as §1
# CaBem1-D1 = biological target: CaBem1-D1
# In short: as §1
# CaBzz1-D1 = biological target: CaBzz1-D1
# In short: as §1
# CaBzz1-D2 = biological target: CaBzz1-D2
# In short: as §1
# CaCyk3 = biological target: CaCyk3
# In short: as §1
# CaFus1 = biological target: CaFus1
# In short: as §1
# CaHof1 = biological target: CaHof1
# In short: as §1
# CaHse1 = biological target: CaHse1
# In short: as §1
# CaLsb1 = biological target: CaLsb1
# In short: as §1
# CaLsb4 = biological target: CaLsb4
# In short: as §1
# CaMyo5 = biological target: CaMyo5
# In short: as §1
binder,measurement,setting,value
GKLKHIPRRPYEIER,SPOT peptide array binding signal intensity,CaNbp2,≤ 0
same,SPOT peptide array binding signal intensity,CaRvs167,2.83
same,SPOT peptide array binding signal intensity,CaRvs167-3,≤ 0
same,SPOT peptide array binding signal intensity,CaSho1,≤ 0
same,SPOT peptide array binding signal intensity,CaSla1-D1-D2,≤ 0
same,SPOT peptide array binding signal intensity,CaSla1-D3,≤ 0
same,SPOT peptide array binding signal intensity,ScAbp1,7
same,SPOT peptide array binding signal intensity,ScBbc1,55.2
same,SPOT peptide array binding signal intensity,ScBem1-D1,6
same,SPOT peptide array binding signal intensity,ScBzz1-D1,12
same,SPOT peptide array binding signal intensity,ScBzz1-D2,1
same,SPOT peptide array binding signal intensity,ScCyk3,17.5
same,SPOT peptide array binding signal intensity,ScFus1,≤ 0
same,SPOT peptide array binding signal intensity,ScHof1,≤ 0
same,SPOT peptide array binding signal intensity,ScHse1,150
same,SPOT peptide array binding signal intensity,ScLsb1,12.5
same,SPOT peptide array binding signal intensity,ScLsb2,≤ 0
same,SPOT peptide array binding signal intensity,ScLsb3,122
same,SPOT peptide array binding signal intensity,ScLsb4,5
same,SPOT peptide array binding signal intensity,ScMyo3,1.5
same,SPOT peptide array binding signal intensity,ScMyo5,0.5
same,SPOT peptide array binding signal intensity,ScNbp2,26.5
same,SPOT peptide array binding signal intensity,ScPex13,17.5
same,SPOT peptide array binding signal intensity,ScRvs167,16.7
same,SPOT peptide array binding signal intensity,ScSho1,71.5
same,SPOT peptide array binding signal intensity,ScSla1-D1-D2,12
same,SPOT peptide array binding signal intensity,ScSla1-D3,0.75
same,SPOT peptide array binding signal intensity,SpAbp1-D1,11
same,SPOT peptide array binding signal intensity,SpBbc1,1.75
same,SPOT peptide array binding signal intensity,SpBzz1-D1,240
same,SPOT peptide array binding signal intensity,SpBzz1-D2,≤ 0
same,SPOT peptide array binding signal intensity,SpCyk3,2.5
same,SPOT peptide array binding signal intensity,SpHof1,8
same,SPOT peptide array binding signal intensity,SpHof1-2,1
same,SPOT peptide array binding signal intensity,SpHof1-3,44.2
same,SPOT peptide array binding signal intensity,SpHse1,21
same,SPOT peptide array binding signal intensity,SpLsb1,12
same,SPOT peptide array binding signal intensity,SpLsb4,53.5
same,SPOT peptide array binding signal intensity,SpMyo1,0.75
same,SPOT peptide array binding signal intensity,SpNbp2,≤ 0
same,SPOT peptide array binding signal intensity,SpPex13,≤ 0
same,SPOT peptide array binding signal intensity,SpRvs167,3.17
same,SPOT peptide array binding signal intensity,SpSla1-D1-D2,≤ 0
same,SPOT peptide array binding signal intensity,SpSla1-D3,≤ 0
VPPVPLPFGIPPFPM,SPOT peptide array binding signal intensity,AgAbp1,3
same,SPOT peptide array binding signal intensity,AgBbc1,≤ 0
same,SPOT peptide array binding signal intensity,AgBem1-D1,288
same,SPOT peptide array binding signal intensity,AgBzz1-D1,6
same,SPOT peptide array binding signal intensity,AgBzz1-D2,10
same,SPOT peptide array binding signal intensity,AgCyk3,≤ 0
same,SPOT peptide array binding signal intensity,AgFus1,≤ 0
same,SPOT peptide array binding signal intensity,AgHof1,338
same,SPOT peptide array binding signal intensity,AgHse1,51
same,SPOT peptide array binding signal intensity,AgLsb1,2
same,SPOT peptide array binding signal intensity,AgLsb4,≤ 0
same,SPOT peptide array binding signal intensity,AgMyo5,720
same,SPOT peptide array binding signal intensity,AgNbp2,5
same,SPOT peptide array binding signal intensity,AgRvs167,≤ 0
same,SPOT peptide array binding signal intensity,AgSho1,4
same,SPOT peptide array binding signal intensity,AgSla1-D1-D2,4
same,SPOT peptide array binding signal intensity,AgSla1-D3,5.75
same,SPOT peptide array binding signal intensity,CaAbp1-D1,8
same,SPOT peptide array binding signal intensity,CaAbp1-D2,11
same,SPOT peptide array binding signal intensity,CaBbc1,2.5
same,SPOT peptide array binding signal intensity,CaBem1-D1,20
same,SPOT peptide array binding signal intensity,CaBzz1-D1,32
same,SPOT peptide array binding signal intensity,CaBzz1-D2,≤ 0
same,SPOT peptide array binding signal intensity,CaCyk3,3
same,SPOT peptide array binding signal intensity,CaFus1,102
same,SPOT peptide array binding signal intensity,CaHof1,≤ 0
same,SPOT peptide array binding signal intensity,CaHse1,2.5
same,SPOT peptide array binding signal intensity,CaLsb1,0.25
same,SPOT peptide array binding signal intensity,CaLsb4,27.5
same,SPOT peptide array binding signal intensity,CaMyo5,296
same,SPOT peptide array binding signal intensity,CaNbp2,88.5
same,SPOT peptide array binding signal intensity,CaRvs167,1.33
same,SPOT peptide array binding signal intensity,CaRvs167-3,2.5
same,SPOT peptide array binding signal intensity,CaSho1,25
same,SPOT peptide array binding signal intensity,CaSla1-D1-D2,34
same,SPOT peptide array binding signal intensity,CaSla1-D3,25.8
same,SPOT peptide array binding signal intensity,ScAbp1,≤ 0
same,SPOT peptide array binding signal intensity,ScBbc1,≤ 0
same,SPOT peptide array binding signal intensity,ScBem1-D1,1
same,SPOT peptide array binding signal intensity,ScBzz1-D1,≤ 0
same,SPOT peptide array binding signal intensity,ScBzz1-D2,2.5
same,SPOT peptide array binding signal intensity,ScCyk3,2.5
same,SPOT peptide array binding signal intensity,ScFus1,≤ 0
same,SPOT peptide array binding signal intensity,ScHof1,144
same,SPOT peptide array binding signal intensity,ScHse1,47
same,SPOT peptide array binding signal intensity,ScLsb1,0.75
same,SPOT peptide array binding signal intensity,ScLsb2,≤ 0
same,SPOT peptide array binding signal intensity,ScLsb3,6.5
same,SPOT peptide array binding signal intensity,ScLsb4,≤ 0
same,SPOT peptide array binding signal intensity,ScMyo3,867
same,SPOT peptide array binding signal intensity,ScMyo5,308
same,SPOT peptide array binding signal intensity,ScNbp2,23
same,SPOT peptide array binding signal intensity,ScPex13,772
same,SPOT peptide array binding signal intensity,ScRvs167,0.333
same,SPOT peptide array binding signal intensity,ScSho1,41
same,SPOT peptide array binding signal intensity,ScSla1-D1-D2,≤ 0
same,SPOT peptide array binding signal intensity,ScSla1-D3,7.5
same,SPOT peptide array binding signal intensity,SpAbp1-D1,2
same,SPOT peptide array binding signal intensity,SpBbc1,1.5
same,SPOT peptide array binding signal intensity,SpBzz1-D1,236
same,SPOT peptide array binding signal intensity,SpBzz1-D2,1.5
same,SPOT peptide array binding signal intensity,SpCyk3,1
same,SPOT peptide array binding signal intensity,SpHof1,4
same,SPOT peptide array binding signal intensity,SpHof1-2,9.5
same,SPOT peptide array binding signal intensity,SpHof1-3,7
same,SPOT peptide array binding signal intensity,SpHse1,70.8
same,SPOT peptide array binding signal intensity,SpLsb1,≤ 0
same,SPOT peptide array binding signal intensity,SpLsb4,51.5
same,SPOT peptide array binding signal intensity,SpMyo1,775
same,SPOT peptide array binding signal intensity,SpNbp2,7
same,SPOT peptide array binding signal intensity,SpPex13,9.5
same,SPOT peptide array binding signal intensity,SpRvs167,24.5
same,SPOT peptide array binding signal intensity,SpSla1-D1-D2,3
same,SPOT peptide array binding signal intensity,SpSla1-D3,6
